PubChem BioAssay (Tox21)
Inconclusive results are not listed. Calls of active or inactive are those of the source. Unless noted, calls come from the whole dose curve; as a rule, active = well fitted curve in the direction sought with a large enough effect in the repeat runs; inconclusive = weak or mixed curves; inactive = no such curve, though single readings can be large; an effect the other way counts as inactive or inconclusive.

What was measured:
[1] = qHTS assay for small molecules that induce genotoxicity in human embryonic kidney cells expressing luciferase-tagged ATAD5 (AID 651632); note: nearly all actives have a fitted effect of over 15% in size
In short: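 A rise in luciferase signal from ATAD5-tagged HEK293T cells marks genetic stress. Cells were exposed to compounds for 16 hr at 37C, 5% CO2, then luciferase was quantified after a 30 min room-temperature incubation with Amplite.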

[2] = qHTS assay for small molecule agonists of the p53 signaling pathway - cell viability (AID 651633; calls by dose curve; note: nearly all actives have a fitted effect of over 30% in size; note: potency is the fitted concentration of half-maximal effect;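 for activity change, negative = cytotoxicity: p53RE-bla HCT reporter cells with a stable beta-lactamase p53 reporter; series mostly up to about 83 µM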)
In short: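 p53RE-bla cells were treated with compound for 16 hours at 37 C. Cytotoxicity was then measured as CellTiter-Glo luminescence after 30 min at room temperature.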

[3] = qHTS assay for small molecules that induce genotoxicity in human embryonic kidney cells expressing luciferase-tagged ATAD5 - cell viability (AID 651634; calls by dose curve; note: nearly all actives have a fitted effect of over 25% in size; note: potency is the fitted concentration of half-maximal effect)
In short: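 Cytotoxicity counter-readout: after 15.5 hr compound treatment at 37C, live-cell protease activity in ATAD5-luciferase HEK293T cells measured by CellTiter-Fluor fluorescence, 30 min development at 37C.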

[4] = qHTS assay for small molecule disruptors of the mitochondrial membrane potential - cell viability (AID 720634; calls by dose curve; note: nearly all actives have a fitted effect of over 20% in size; note: potency is the fitted concentration of half-maximal effect;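 for activity change, negative = cytotoxicity: human HepG2 liver cancer cells; series mostly up to about 83 µM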)
In short: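 Cytotoxicity was quantified from ATP content by CellTiter-Glo luminescence in the same wells as the MMP dye read-out. HepG2 (2,000 cells/well) were plated overnight and exposed to compounds for 1 hr at 37 C.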

[5] = qHTS assay for small molecule disruptors of the mitochondrial membrane potential (AID 720635); note: potency is the fitted concentration of half-maximal effect
In short: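 HepG2 cells exposed to compound 1 hr at 37C, then Mito-MPS dye 30 min. Ratio read of aggregate (540/590 nm) versus monomer (490/535 nm) fluorescence.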

[6] = qHTS assay to test for compound auto fluorescence at 535 nm (green) in HepG2 cells (AID 720675)
[7] = qHTS assay to test for compound auto fluorescence at 460 nm (blue) in HEK293 cells (AID 720678)
In short: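 Intrinsic compound fluorescence is recorded in live HEK293 cultures after overnight incubation at 37C, 5% CO2, using excitation 405 nm and emission 460 nm. Values are referenced to triamterene.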

[8] = qHTS assay to test for compound auto fluorescence at 590 nm (red) in HEK293 cells (AID 720679)
In short: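 Red autofluorescence, HEK293 cells: 2,000 cells/well; attach 4-5 hr 37C; add 23 nL cpd or DMSO; incubate o/n 37C 5% CO2; read Ex540/Em590; Rose Bengal sodium reference.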

[9] = qHTS assay to test for compound auto fluorescence at 590 nm (red) in HepG2 cells (AID 720674)
In short: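 Seeding: 2,000 HepG2 cells/well, MEM/10% FBS, overnight 37 C. Dosing: compound vs DMSO. Incubation: 1 hr, 37 C, 5% CO2. Read: fluorescence 540 ex/590 em, Rose Bengal sodium as red reference.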
% is set by controls: 0 for no effect and ±100 for the full control effect.

C=CC(=O)OCCCCCCCCCC
inactive: Potency [1] | Potency [2] | Potency [3] | Potency [4] | Potency [5] | outcome [6] | Potency [7] | outcome [8]

Cc1c(Cl)cccc1Nc1ccccc1C(=O)O
active: Potency [2] 18.8 µM | Potency [5] 11.9 µM
inactive: Potency [1] | Potency [3] | Potency [4] | outcome [9] | outcome [6] | Potency [7] | outcome [8]

CC(COc1ccccc1)NC(C)C(O)c1ccc(O)cc1 (centres undefined)
inactive: Potency [1] | Potency [2] | Potency [3] | Potency [4] | Potency [5] | fluorescence, relative to Rose Bengal [9] -0.283% [at 18.6 µM] | fluorescence, % of fluorescein control [6] -0.086% [at 18.6 µM] | fluorescence, % of triamterene [7] -0.0294% [at 18.6 µM] | fluorescence, % of fluorescent control [8] -0.22% [at 18.6 µM]

OCCc1ccncc1
inactive: Potency [1] | Potency [2] | Potency [3] | Potency [4] | outcome [9] | outcome [6] | Potency [7] | outcome [8]

N#Cc1ccc(CC(=O)c2cccc(C(F)(F)F)c2)cc1
inactive: Potency [1] | Potency [2] | Potency [3] | outcome [9] | outcome [6] | Potency [7] | outcome [8]
active: Potency [4] 48.6 µM

CC(O)C(C)O (centres undefined)
inactive: Potency [1] | Potency [2] | Potency [3] | Potency [4] | Potency [5] | outcome [9] | outcome [6] | Potency [7] | outcome [8]

CC(C)CC(C)(C)C
inactive: Potency [1] | Potency [2] | Potency [3] | Potency [4] | Potency [5] | outcome [9] | outcome [6] | Potency [7] | outcome [8]

CC(=O)Nc1ccn(C2COC(COC(=O)c3ccccc3)O2)c(=O)n1 (centres undefined)
inactive: Potency [1] | Potency [2] | Potency [3] | Potency [4] | Potency [5] | outcome [9] | outcome [6] | outcome [8]

CCCCCCCCCC(C)C=O (centres undefined)
inactive: Potency [1] | Potency [2] | Potency [3] | Potency [4] | Potency [5] | outcome [6] | Potency [7]

COC=O
inactive: activation [1] -1.31% [at 8.08 µM] | activity change, negative = cytotoxicity [2] 21.3% [at 8.08 µM] | activity, negative = cytotoxicity [3] 20.8% [at 8.08 µM] | activity change, negative = cytotoxicity [4] 7.15% [at 8.08 µM] | fluorescence, relative to Rose Bengal [9] 0.0697% [at 9.17 µM] | fluorescence, % of fluorescein control [6] 0.016% [at 9.17 µM] | fluorescence, % of triamterene [7] -0.185% [at 9.17 µM] | fluorescence, % of fluorescent control [8] 0.13% [at 9.17 µM]

CCC[Si](OC)(OC)OC
inactive: Potency [1] | Potency [2] | Potency [3] | Potency [4] | Potency [5] | outcome [9] | outcome [6] | Potency [7] | outcome [8]

C[C@@H](O)[C@H]1C(=O)N2C(C(=O)O)=C(S[C@@H]3CN[C@H](CNS(N)(=O)=O)C3)[C@H](C)[C@H]12
inactive: Potency [1] | Potency [2] | Potency [3] | Potency [4] | Potency [5] | outcome [9] | outcome [6] | Potency [7] | outcome [8]

CC(=O)Nc1cccc(N)c1
inactive: Potency [1] | Potency [2] | Potency [3] | Potency [4] | outcome [9] | outcome [6] | Potency [7] | outcome [8]

Clc1nc2ccccc2nc1Cl
inactive: Potency [1] | Potency [2] | Potency [3] | Potency [4] | outcome [9] | outcome [6] | Potency [7] | outcome [8]

O=[N+]([O-])c1cccc(I)c1
inactive: Potency [1] | Potency [2] | Potency [3] | Potency [4] | Potency [5] | outcome [9] | outcome [6] | Potency [7]

Oc1ccc(Oc2ccccc2)cc1
active: Potency [5] 20.6 µM
inactive: Potency [1] | Potency [2] | Potency [3] | Potency [4] | outcome [9] | outcome [6] | Potency [7] | outcome [8]

CCCN(C1CCN(C(=O)C2CCNCC2)CC1)[C@@H]1CCc2ccc(OC)cc2C1
inactive: Potency [1] | Potency [2] | Potency [3] | Potency [4] | outcome [9] | outcome [6] | Potency [7] | outcome [8]

CC1(C)CC(=O)CC(C)(C)N1
inactive: Potency [1] | Potency [2] | Potency [3] | Potency [4] | outcome [9] | outcome [6] | Potency [7]

C[C@H](CN1CCCC1)C(=O)c1ccc(C(F)(F)F)cc1
inactive: Potency [1] | Potency [2] | Potency [3] | Potency [4] | Potency [5] | outcome [9] | outcome [6] | Potency [7] | outcome [8]

CCCCCCCCCCCCSCCOCCO
inactive: Potency [1] | Potency [2] | Potency [3] | Potency [4] | Potency [5] | outcome [6] | Potency [7]

Cc1cc(SC2=C(O)C[C@@](CCc3ccc(N)cc3)(C(C)C)OC2=O)c(C(C)(C)C)cc1CO
inactive: Potency [1] | Potency [2] | Potency [3] | Potency [4] | outcome [9] | outcome [6] | Potency [7]

CC(C)(C(=O)O)c1ccc(C(O)CCCN2CCC(C(O)(c3ccccc3)c3ccccc3)CC2)cc1 (centres undefined)
inactive: Potency [1] | Potency [2] | Potency [3] | Potency [4] | Potency [5] | outcome [9] | outcome [6] | Potency [7] | outcome [8]

CCOCCn1c(N2CCCN(C)CC2)nc2ccccc21
inactive: Potency [1] | Potency [2] | Potency [3] | Potency [4] | outcome [9] | outcome [6] | Potency [7]

O=S(=O)(O)c1cc(Cl)c(Cl)cc1Cl
inactive: Potency [1] | Potency [2] | Potency [3] | Potency [4] | outcome [9] | outcome [6] | Potency [7]

Nc1nc(Cl)nc2c1ncn2[C@H]1C[C@H](O)[C@@H](CO)O1
inactive: Potency [1] | Potency [2] | Potency [3] | Potency [4] | Potency [5] | outcome [9] | outcome [6] | Potency [7] | outcome [8]

CC(=O)CC/C=C(\C)CC/C=C(\C)CC/C=C(\C)CCC=C(C)C
inactive: Potency [1] | Potency [2] | Potency [3] | Potency [4] | outcome [9] | outcome [6] | Potency [7] | outcome [8]

C=Cc1ccc(C=C)cc1
inactive: Potency [1] | Potency [2] | Potency [3] | Potency [4] | outcome [9] | outcome [6] | Potency [7] | outcome [8]

CC(=O)OCC(=O)[C@@]1(O)CC[C@H]2[C@@H]3CCC4=CC(=O)C=C[C@]4(C)[C@@]3(F)[C@@H](O)C[C@@]21C
inactive: Potency [1] | Potency [2] | Potency [3] | Potency [4] | fluorescence, relative to Rose Bengal [9] -0.399% [at 18.6 µM] | fluorescence, % of fluorescein control [6] 0.0333% [at 18.6 µM] | fluorescence, % of triamterene [7] 0.0056% [at 18.6 µM] | fluorescence, % of fluorescent control [8] 0.478% [at 18.6 µM]

COC(=O)c1cc(Cl)ccc1[N+](=O)[O-]
inactive: Potency [1] | Potency [2] | Potency [4] | outcome [9] | outcome [6] | Potency [7] | outcome [8]

CCC(=O)O[C@@H]1C[C@H]2CC[C@]1(C)C2(C)C
inactive: Potency [1] | Potency [2] | Potency [4] | outcome [9] | outcome [6] | Potency [7] | outcome [8]

CC(CN=Cc1ccccc1O)N=Cc1ccccc1O (centres undefined)
inactive: Potency [1] | Potency [2] | Potency [3] | Potency [5] | outcome [6] | Potency [7] | outcome [8]

CCc1ccc(C(=O)C(C)CN2CCCCC2)cc1 (centres undefined)
inactive: Potency [1] | Potency [2] | Potency [4] | outcome [6] | Potency [7] | outcome [8]

CCC1=C(C)CN(C(=O)NCCc2ccc(S(=O)(=O)NC(=O)NC3CCC(C)CC3)cc2)C1=O (centres undefined)
inactive: Potency [1] | Potency [2] | Potency [3] | Potency [4] | outcome [9] | outcome [6] | Potency [7] | outcome [8]

CS(C)=O
inactive: Potency [1] | Potency [2] | Potency [3] | outcome [9] | outcome [6] | Potency [7] | outcome [8]

CC/C=C\CCO
inactive: Potency [1] | Potency [2] | Potency [4] | outcome [6] | Potency [7] | outcome [8]

CC(C)(Cc1c[nH]c2ccccc12)NCC(O)COc1ccccc1C#N (centres undefined)
inactive: Potency [1] | Potency [2] | Potency [4] | outcome [9] | outcome [6] | Potency [7] | outcome [8]

C=CC(=O)NC(C)(C)C
inactive: Potency [1] | Potency [2] | Potency [4] | outcome [9] | outcome [6] | Potency [7] | outcome [8]

CCC(C)C1N=C(C)C(C)S1 (centres undefined)
inactive: Potency [1] | Potency [2] | Potency [3] | Potency [4] | outcome [9] | outcome [6] | Potency [7] | outcome [8]

CC(Cc1ccccc1)(NC(=O)CN)c1ccccc1 (centres undefined)
inactive: Potency [1] | Potency [2] | Potency [3] | Potency [4] | outcome [9] | outcome [6] | Potency [7] | outcome [8]

O=C1c2ccccc2C(=O)C1c1ccc2cc(S(=O)(=O)O)cc(S(=O)(=O)O)c2n1
inactive: Potency [1] | Potency [2] | outcome [9] | outcome [6] | Potency [7] | outcome [8]
active: Potency [3] 52.5 µM

O=C(Nc1ccccc1)c1cc([N+](=O)[O-])ccc1Cl
inactive: Potency [1] | Potency [2] | Potency [3] | outcome [9] | outcome [6] | Potency [7] | outcome [8]

CCCCCCCCCCCCSC#N
inactive: Potency [1] | Potency [2] | Potency [3] | Potency [4] | outcome [9] | outcome [6] | Potency [7] | outcome [8]

Cc1cc(N)n(-c2ccccc2)n1
inactive: Potency [1] | Potency [2] | Potency [3] | Potency [4] | outcome [6] | Potency [7] | outcome [8]

FC(F)(Cl)C(F)(Cl)Cl
inactive: Potency [1] | Potency [2] | Potency [4] | Potency [5] | outcome [6] | Potency [7] | outcome [8]

Clc1cccc(C(c2ccc3nc[nH]c3c2)n2ccnc2)c1 (centres undefined)
inactive: Potency [1] | Potency [2] | Potency [4] | outcome [9] | outcome [6] | Potency [7] | outcome [8]

CCC(CC)C(=O)O
inactive: Potency [1] | Potency [2] | Potency [4] | outcome [9] | outcome [6] | Potency [7] | outcome [8]

NC(=O)c1ccccc1
inactive: Potency [1] | Potency [2] | Potency [3] | Potency [4] | outcome [9] | outcome [6] | Potency [7] | outcome [8]
